# Experimental data reported in PubChem BioAssay AID1159580 (chemical genetic matrix, 2015).
# Hit rate of the full screen: of about 5,500 compounds, about 2,000 (36%) were called active. Inconclusive results (about 18%) are left out. This is one part of the list. Values without a mark were called inactive. No stated cut-off is given here; in the data, active means normalized growth mostly below about 0.91 (no sharp cut-off); inconclusive means no clear call, values can overlap the other calls; inactive means mostly above about 0.92.
# Assay: chemical genetic growth profiling, strain panel (AID 1159580);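 further: tested at 20 µM; growth read once vehicle control cultures reached saturation at 30 °C; 1 = growth at the plate median or of vehicle wells; lower values mean less growth of the strain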
# Conditions: growth OD
smiles,measurement,setting,value
CCN(CC)C(C)CN1c2ccccc2Sc2ccccc21 (configuration not stated),normalized growth,"S. cerevisiae deletion strains, locus YJR075W, strain HOC1, active compounds read low",0.937
same,normalized growth,"S. cerevisiae deletion strains, locus YKL009W, strain mrt4, active compounds read low",0.888
same,normalized growth,"S. cerevisiae deletion strains, locus YKL068W, active compounds read low",0.965
same,normalized growth,"S. cerevisiae deletion strains, locus YKL085W, strain MDH1 (second series), active compounds read low",0.972
same,normalized growth,"S. cerevisiae deletion strains, locus YKL085W, strain MDH1, active compounds read low",0.972
same,normalized growth,"S. cerevisiae deletion strains, locus YKL160W, strain elf1, active compounds read low",0.907
same,normalized growth,"S. cerevisiae deletion strains, locus YKL190W, strain CNB1, active compounds read low",0.985
same,normalized growth,"S. cerevisiae deletion strains, locus YKR001C, strain vps1, active compounds read low",1.02
same,normalized growth,"S. cerevisiae deletion strains, locus YKR026C, strain gcn3, active compounds read low",1.01
same,normalized growth,"S. cerevisiae deletion strains, locus YKR091W, strain srl3, active compounds read low",0.986
same,normalized growth,"S. cerevisiae deletion strains, locus YLL001W, strain dnm1, active compounds read low",0.911
same,normalized growth,"S. cerevisiae deletion strains, locus YLL026W, active compounds read low",0.962
same,normalized growth,"S. cerevisiae deletion strains, locus YLL041C, strain sdh2, active compounds read low",0.981
same,normalized growth,"S. cerevisiae deletion strains, locus YLR027C, strain aat2, active compounds read low",0.961
same,normalized growth,"S. cerevisiae deletion strains, locus YLR039C, strain RIC1, active compounds read low",1.1
same,normalized growth,"S. cerevisiae deletion strains, locus YLR058C, strain SHM2, active compounds read low",0.963
same,normalized growth,"S. cerevisiae deletion strains, locus YLR102C, strain apc9, active compounds read low",0.965
same,normalized growth,"S. cerevisiae deletion strains, locus YLR113W, strain HOG1, active compounds read low",1.08
same,normalized growth,"S. cerevisiae deletion strains, locus YLR221C, strain rsa3, active compounds read low",0.949
same,normalized growth,"S. cerevisiae deletion strains, locus YLR258W, strain gsy2, active compounds read low",0.922
same,normalized growth,"S. cerevisiae deletion strains, locus YLR262C, strain YPT6 (second series), active compounds read low",1.05
same,normalized growth,"S. cerevisiae deletion strains, locus YLR262C, strain YPT6, active compounds read low",1.17
same,normalized growth,"S. cerevisiae deletion strains, locus YLR268W, strain sec22, active compounds read low",0.924
same,normalized growth,"S. cerevisiae deletion strains, locus YLR320W, strain mms22, active compounds read low",0.875 (active)
same,normalized growth,"S. cerevisiae deletion strains, locus YLR330W, strain CHS5, active compounds read low",0.975
same,normalized growth,"S. cerevisiae deletion strains, locus YLR342W, strain FKS1 (second series), active compounds read low",0.895
same,normalized growth,"S. cerevisiae deletion strains, locus YLR342W, strain FKS1, active compounds read low",0.879 (active)
same,normalized growth,"S. cerevisiae deletion strains, locus YLR357W, strain rsc2, active compounds read low",1.01
same,normalized growth,"S. cerevisiae deletion strains, locus YLR370C, strain arc18, active compounds read low",0.952
same,normalized growth,"S. cerevisiae deletion strains, locus YLR371W, strain rom2, active compounds read low",0.955
same,normalized growth,"S. cerevisiae deletion strains, locus YLR384C, strain iki3, active compounds read low",1
same,normalized growth,"S. cerevisiae deletion strains, locus YLR418C, strain cdc73, active compounds read low",0.844
same,normalized growth,"S. cerevisiae deletion strains, locus YML016C, strain PPZ1, active compounds read low",0.985
same,normalized growth,"S. cerevisiae deletion strains, locus YML032C, strain rad52, active compounds read low",0.951
same,normalized growth,"S. cerevisiae deletion strains, locus YML120C, strain ndi1, active compounds read low",1
same,normalized growth,"S. cerevisiae deletion strains, locus YML124C, strain tub3, active compounds read low",0.964
same,normalized growth,"S. cerevisiae deletion strains, locus YMR058W, strain fet3, active compounds read low",0.933
same,normalized growth,"S. cerevisiae deletion strains, locus YMR078C, strain ctf18, active compounds read low",0.959
same,normalized growth,"S. cerevisiae deletion strains, locus YMR125W, strain sto1, active compounds read low",1
same,normalized growth,"S. cerevisiae deletion strains, locus YMR129W, active compounds read low",0.995
same,normalized growth,"S. cerevisiae deletion strains, locus YMR205C, strain PFK2, active compounds read low",0.912
same,normalized growth,"S. cerevisiae deletion strains, locus YMR223W, strain ubp8, active compounds read low",0.944
same,normalized growth,"S. cerevisiae deletion strains, locus YMR231W, strain pep5, active compounds read low",1.01
same,normalized growth,"S. cerevisiae deletion strains, locus YMR263W, strain SAP30, active compounds read low",0.952
same,normalized growth,"S. cerevisiae deletion strains, locus YMR307W, strain GAS1, active compounds read low",0.902
same,normalized growth,"S. cerevisiae deletion strains, locus YNL067W, strain RPL9B, active compounds read low",0.91
same,normalized growth,"S. cerevisiae deletion strains, locus YNL071W, strain lat1, active compounds read low",0.99
same,normalized growth,"S. cerevisiae deletion strains, locus YNL128W, strain TEP1, active compounds read low",0.987
same,normalized growth,"S. cerevisiae deletion strains, locus YNL153C, strain GIM3, active compounds read low",0.963
same,normalized growth,"S. cerevisiae deletion strains, locus YNL183C, strain NPR1, active compounds read low",0.961
same,normalized growth,"S. cerevisiae deletion strains, locus YNL209W, strain ssb2, active compounds read low",0.891 (active)
same,normalized growth,"S. cerevisiae deletion strains, locus YNL233W, strain BNI4, active compounds read low",0.948
same,normalized growth,"S. cerevisiae deletion strains, locus YNL248C, strain rpa49, active compounds read low",0.954
same,normalized growth,"S. cerevisiae deletion strains, locus YNL250W, strain rad50, active compounds read low",0.98
same,normalized growth,"S. cerevisiae deletion strains, locus YNL271C, strain bni1, active compounds read low",0.971
same,normalized growth,"S. cerevisiae deletion strains, locus YNL298W, strain CLA4, active compounds read low",0.959
same,normalized growth,"S. cerevisiae deletion strains, locus YNL307C, strain MCK1, active compounds read low",0.89 (active)
same,normalized growth,"S. cerevisiae deletion strains, locus YNL322C, strain KRE1 (second series), active compounds read low",0.96
same,normalized growth,"S. cerevisiae deletion strains, locus YNL322C, strain KRE1, active compounds read low",0.986
same,normalized growth,"S. cerevisiae deletion strains, locus YNR049C, strain mso1, active compounds read low",0.985
same,normalized growth,"S. cerevisiae deletion strains, locus YNR052C, strain pop2, active compounds read low",0.967
same,normalized growth,"S. cerevisiae deletion strains, locus YOL006C, strain TOP1, active compounds read low",0.458 (active)
same,normalized growth,"S. cerevisiae deletion strains, locus YOL012C, strain htz1",1
same,normalized growth,"S. cerevisiae deletion strains, locus YOL147C, strain pex11, active compounds read low",0.961
same,normalized growth,"S. cerevisiae deletion strains, locus YOR001W, strain rrp6, active compounds read low",0.97
same,normalized growth,"S. cerevisiae deletion strains, locus YOR061W, strain CKA2, active compounds read low",0.988
same,normalized growth,"S. cerevisiae deletion strains, locus YOR069W, strain VPS5, active compounds read low",0.985
same,normalized growth,"S. cerevisiae deletion strains, locus YOR070C, strain gyp1, active compounds read low",0.933
same,normalized growth,"S. cerevisiae deletion strains, locus YOR080W, strain dia2, active compounds read low",1
same,normalized growth,"S. cerevisiae deletion strains, locus YOR083W, strain WHI5, active compounds read low",0.841 (active)
same,normalized growth,"S. cerevisiae deletion strains, locus YOR106W, strain vam3, active compounds read low",0.803 (active)
same,normalized growth,"S. cerevisiae deletion strains, locus YOR136W, strain idh2, active compounds read low",0.965
same,normalized growth,"S. cerevisiae deletion strains, locus YOR144C, strain elg1, active compounds read low",0.955
same,normalized growth,"S. cerevisiae deletion strains, locus YOR184W, strain ser1, active compounds read low",0.94
same,normalized growth,"S. cerevisiae deletion strains, locus YOR231W, strain MKK1, active compounds read low",1.04
same,normalized growth,"S. cerevisiae deletion strains, locus YOR265W, strain rbl2, active compounds read low",0.986
same,normalized growth,"S. cerevisiae deletion strains, locus YOR270C, strain vph1, active compounds read low",0.67 (active)
same,normalized growth,"S. cerevisiae deletion strains, locus YOR290C, strain snf2, active compounds read low",0.89
same,normalized growth,"S. cerevisiae deletion strains, locus YOR316C, strain cot1, active compounds read low",0.942
same,normalized growth,"S. cerevisiae deletion strains, locus YPL051W, strain arl3, active compounds read low",0.831 (active)
same,normalized growth,"S. cerevisiae deletion strains, locus YPL055C, strain LGE1, active compounds read low",0.89
same,normalized growth,"S. cerevisiae deletion strains, locus YPL078C, strain atp4, active compounds read low",0.87 (active)
same,normalized growth,"S. cerevisiae deletion strains, locus YPL106C, strain sse1, active compounds read low",0.927
same,normalized growth,"S. cerevisiae deletion strains, locus YPL240C, strain hsp82, active compounds read low",0.977
same,normalized growth,"S. cerevisiae deletion strains, locus YPL241C, strain CIN2, active compounds read low",0.996
same,normalized growth,"S. cerevisiae deletion strains, locus YPL256C, strain CLN2, active compounds read low",1.05
same,normalized growth,"S. cerevisiae deletion strains, locus YPR119W, strain clb2, active compounds read low",0.954
same,normalized growth,"S. cerevisiae deletion strains, locus YPR141C, strain kar3, active compounds read low",0.957
same,normalized growth,"S. cerevisiae deletion strains, locus YPR163C, strain tif3, active compounds read low",0.949
same,normalized growth,"S. cerevisiae deletion strains, locus YPR167C, strain met16, active compounds read low",0.936
same,normalized growth,"S. cerevisiae deletion strains, strain wtn01, active compounds read low",0.957
same,normalized growth,"S. cerevisiae strains, strain wild type, active compounds read low",1
